Experimental data from the supplement of paper PMC11732987, “Enantioselective OTUD7B fragment discovery through chemoproteomics screening and high-throughput optimisation” (Communications Chemistry, 2025).

Experiments:
Assay in all cases: log2 ratio of Biotin-Ahx-Ub-VS probe labelling (fragment/DMSO); higher = less target engagement (more negative = stronger competition), active = hit call of the paper (q ≤ 0.05, log2 ratio ≤ -1)
Settings in all cases: compound concentration: 200 uM; treatment time: 3 h
USP34 = USP34 (UniProt Q70CQ2)
Chain of USP34 (Q70CQ2 whole entry, the tested form may be a part): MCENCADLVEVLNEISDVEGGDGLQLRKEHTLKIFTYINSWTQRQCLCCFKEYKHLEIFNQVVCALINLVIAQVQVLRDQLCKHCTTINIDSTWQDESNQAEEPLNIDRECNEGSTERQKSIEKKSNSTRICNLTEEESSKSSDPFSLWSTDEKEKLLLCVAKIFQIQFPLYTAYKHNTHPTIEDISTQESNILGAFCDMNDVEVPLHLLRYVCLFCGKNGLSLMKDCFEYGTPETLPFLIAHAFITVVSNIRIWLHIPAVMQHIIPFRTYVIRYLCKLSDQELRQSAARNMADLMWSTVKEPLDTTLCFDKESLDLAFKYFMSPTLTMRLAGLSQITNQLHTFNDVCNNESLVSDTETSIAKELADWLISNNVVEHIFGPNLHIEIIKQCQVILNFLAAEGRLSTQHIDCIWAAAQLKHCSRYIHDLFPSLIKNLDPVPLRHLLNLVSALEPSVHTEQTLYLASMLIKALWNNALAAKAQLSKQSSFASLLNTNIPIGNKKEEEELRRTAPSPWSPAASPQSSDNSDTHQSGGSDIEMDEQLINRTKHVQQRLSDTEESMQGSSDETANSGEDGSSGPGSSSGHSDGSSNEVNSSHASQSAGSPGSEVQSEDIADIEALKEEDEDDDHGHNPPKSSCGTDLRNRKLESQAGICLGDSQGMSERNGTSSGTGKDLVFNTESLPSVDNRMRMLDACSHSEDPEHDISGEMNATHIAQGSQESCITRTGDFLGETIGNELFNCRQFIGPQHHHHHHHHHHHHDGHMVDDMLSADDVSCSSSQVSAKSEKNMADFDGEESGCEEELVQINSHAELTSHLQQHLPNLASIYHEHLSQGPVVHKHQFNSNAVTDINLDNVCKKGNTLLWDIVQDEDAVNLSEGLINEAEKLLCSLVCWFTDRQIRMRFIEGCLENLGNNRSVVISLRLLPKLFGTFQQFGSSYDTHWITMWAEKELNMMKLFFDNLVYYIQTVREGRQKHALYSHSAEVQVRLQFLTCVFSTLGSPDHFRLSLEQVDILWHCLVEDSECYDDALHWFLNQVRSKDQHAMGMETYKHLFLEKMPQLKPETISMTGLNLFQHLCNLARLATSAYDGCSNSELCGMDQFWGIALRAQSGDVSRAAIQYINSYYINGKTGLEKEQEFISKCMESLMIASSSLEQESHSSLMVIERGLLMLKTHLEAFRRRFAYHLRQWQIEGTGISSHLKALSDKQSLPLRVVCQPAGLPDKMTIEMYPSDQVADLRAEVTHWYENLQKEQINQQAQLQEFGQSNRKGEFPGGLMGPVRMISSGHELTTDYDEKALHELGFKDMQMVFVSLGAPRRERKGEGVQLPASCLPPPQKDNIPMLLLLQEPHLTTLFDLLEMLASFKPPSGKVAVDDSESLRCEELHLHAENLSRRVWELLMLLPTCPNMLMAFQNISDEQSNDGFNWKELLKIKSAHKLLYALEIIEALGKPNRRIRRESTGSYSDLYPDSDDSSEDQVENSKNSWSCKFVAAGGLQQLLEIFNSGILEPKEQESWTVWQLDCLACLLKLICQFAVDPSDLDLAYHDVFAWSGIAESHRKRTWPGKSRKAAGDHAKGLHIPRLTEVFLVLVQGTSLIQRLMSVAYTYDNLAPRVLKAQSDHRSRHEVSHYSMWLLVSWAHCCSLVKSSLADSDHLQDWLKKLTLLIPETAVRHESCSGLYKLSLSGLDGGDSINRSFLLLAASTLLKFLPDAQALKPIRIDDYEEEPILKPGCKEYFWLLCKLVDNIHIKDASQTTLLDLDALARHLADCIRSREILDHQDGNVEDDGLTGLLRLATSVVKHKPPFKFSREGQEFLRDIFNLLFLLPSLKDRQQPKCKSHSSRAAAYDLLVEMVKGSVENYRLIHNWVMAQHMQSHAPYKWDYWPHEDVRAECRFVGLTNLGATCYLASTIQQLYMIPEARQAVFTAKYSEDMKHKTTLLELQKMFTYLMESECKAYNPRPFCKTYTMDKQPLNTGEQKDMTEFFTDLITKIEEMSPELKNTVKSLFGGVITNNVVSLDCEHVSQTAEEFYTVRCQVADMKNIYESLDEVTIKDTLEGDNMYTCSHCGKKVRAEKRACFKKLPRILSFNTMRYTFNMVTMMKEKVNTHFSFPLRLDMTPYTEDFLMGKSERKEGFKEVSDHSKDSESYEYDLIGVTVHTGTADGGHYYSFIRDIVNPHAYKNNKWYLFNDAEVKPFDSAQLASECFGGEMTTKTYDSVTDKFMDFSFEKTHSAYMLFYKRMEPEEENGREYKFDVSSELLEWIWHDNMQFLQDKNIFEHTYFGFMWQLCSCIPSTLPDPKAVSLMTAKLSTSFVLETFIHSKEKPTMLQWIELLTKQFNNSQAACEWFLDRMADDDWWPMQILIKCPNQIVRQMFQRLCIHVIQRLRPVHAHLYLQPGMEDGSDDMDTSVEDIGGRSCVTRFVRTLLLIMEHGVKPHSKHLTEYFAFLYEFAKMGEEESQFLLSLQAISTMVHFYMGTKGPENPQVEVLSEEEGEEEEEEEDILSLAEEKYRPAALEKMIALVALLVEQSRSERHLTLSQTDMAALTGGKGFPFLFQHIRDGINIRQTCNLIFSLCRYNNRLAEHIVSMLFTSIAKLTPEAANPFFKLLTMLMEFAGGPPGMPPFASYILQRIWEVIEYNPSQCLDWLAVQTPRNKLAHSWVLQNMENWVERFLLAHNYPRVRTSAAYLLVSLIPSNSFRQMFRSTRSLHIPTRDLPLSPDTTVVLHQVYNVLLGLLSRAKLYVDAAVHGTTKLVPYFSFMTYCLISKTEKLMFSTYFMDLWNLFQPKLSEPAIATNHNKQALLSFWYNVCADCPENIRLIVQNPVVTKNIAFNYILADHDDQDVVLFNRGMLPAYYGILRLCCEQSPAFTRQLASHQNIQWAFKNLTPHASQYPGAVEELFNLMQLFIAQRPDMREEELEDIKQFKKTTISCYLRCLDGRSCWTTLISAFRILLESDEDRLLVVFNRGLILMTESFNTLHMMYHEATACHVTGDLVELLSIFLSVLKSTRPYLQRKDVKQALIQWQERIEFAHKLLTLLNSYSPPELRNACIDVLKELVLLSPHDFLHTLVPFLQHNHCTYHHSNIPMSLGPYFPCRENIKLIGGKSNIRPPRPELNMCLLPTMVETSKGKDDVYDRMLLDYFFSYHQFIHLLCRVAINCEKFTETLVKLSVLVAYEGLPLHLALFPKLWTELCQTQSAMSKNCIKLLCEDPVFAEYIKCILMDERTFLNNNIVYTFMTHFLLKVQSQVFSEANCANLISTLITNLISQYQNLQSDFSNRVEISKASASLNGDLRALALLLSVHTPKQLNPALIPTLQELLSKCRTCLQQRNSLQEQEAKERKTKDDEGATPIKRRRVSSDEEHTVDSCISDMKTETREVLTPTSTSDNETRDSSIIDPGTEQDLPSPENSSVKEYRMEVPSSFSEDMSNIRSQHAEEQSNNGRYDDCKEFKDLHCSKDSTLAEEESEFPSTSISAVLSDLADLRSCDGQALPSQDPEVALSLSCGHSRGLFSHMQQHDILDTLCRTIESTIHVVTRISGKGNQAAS
Procedure, shortened: (§1)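 Using Biotin-Ahx-Ub-VS at 0.5 µM final for 1 h, DUBs were labelled in HEK293T lysate (495 µg per sample) that had first been treated in triplicate with fragment at 200 µM or vehicle for 3 h. NeutrAvidin enrichment, LysC and trypsin digestion and diaPASEF LC-MS/MS followed. Spectronaut label-free quantities were global-median-normalised. Values are average log2 fragment/vehicle ratios by unpaired t-test, using proteins with ≥2 unique peptides.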

USP36 = target: T1, USP36 (UniProt Q9P275)
T1 sequence (whole entry): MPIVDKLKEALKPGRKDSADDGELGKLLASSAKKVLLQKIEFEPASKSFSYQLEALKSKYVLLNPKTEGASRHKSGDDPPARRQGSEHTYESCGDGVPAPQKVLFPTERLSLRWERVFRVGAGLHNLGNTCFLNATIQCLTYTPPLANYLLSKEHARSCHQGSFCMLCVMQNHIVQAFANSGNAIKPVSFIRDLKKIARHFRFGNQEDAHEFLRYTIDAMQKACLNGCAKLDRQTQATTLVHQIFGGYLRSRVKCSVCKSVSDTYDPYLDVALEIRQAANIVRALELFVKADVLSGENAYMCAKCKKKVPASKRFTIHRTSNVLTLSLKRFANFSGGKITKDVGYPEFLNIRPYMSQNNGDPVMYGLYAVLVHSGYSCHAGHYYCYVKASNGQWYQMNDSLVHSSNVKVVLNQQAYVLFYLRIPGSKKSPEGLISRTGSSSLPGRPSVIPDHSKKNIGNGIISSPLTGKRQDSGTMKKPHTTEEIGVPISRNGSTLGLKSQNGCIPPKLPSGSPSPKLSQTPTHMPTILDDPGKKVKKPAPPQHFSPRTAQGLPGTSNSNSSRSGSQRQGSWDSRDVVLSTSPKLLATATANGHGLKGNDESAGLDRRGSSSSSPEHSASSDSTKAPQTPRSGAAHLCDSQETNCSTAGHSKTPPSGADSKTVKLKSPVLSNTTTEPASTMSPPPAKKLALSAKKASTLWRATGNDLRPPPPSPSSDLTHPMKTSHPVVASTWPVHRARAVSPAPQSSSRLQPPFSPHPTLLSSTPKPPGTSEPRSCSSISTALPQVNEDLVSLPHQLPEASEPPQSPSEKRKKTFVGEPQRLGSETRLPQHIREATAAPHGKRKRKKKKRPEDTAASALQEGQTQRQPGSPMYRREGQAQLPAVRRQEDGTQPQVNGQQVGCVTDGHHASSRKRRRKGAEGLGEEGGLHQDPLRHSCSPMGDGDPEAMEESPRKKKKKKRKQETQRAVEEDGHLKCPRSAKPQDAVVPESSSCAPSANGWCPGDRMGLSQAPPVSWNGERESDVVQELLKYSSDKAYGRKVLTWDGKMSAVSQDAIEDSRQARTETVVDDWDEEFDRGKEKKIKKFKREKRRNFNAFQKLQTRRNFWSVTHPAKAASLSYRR
Procedure, shortened: as §1

USP38 = target: T2, USP38 (UniProt Q8NB14)
T2 sequence (whole entry): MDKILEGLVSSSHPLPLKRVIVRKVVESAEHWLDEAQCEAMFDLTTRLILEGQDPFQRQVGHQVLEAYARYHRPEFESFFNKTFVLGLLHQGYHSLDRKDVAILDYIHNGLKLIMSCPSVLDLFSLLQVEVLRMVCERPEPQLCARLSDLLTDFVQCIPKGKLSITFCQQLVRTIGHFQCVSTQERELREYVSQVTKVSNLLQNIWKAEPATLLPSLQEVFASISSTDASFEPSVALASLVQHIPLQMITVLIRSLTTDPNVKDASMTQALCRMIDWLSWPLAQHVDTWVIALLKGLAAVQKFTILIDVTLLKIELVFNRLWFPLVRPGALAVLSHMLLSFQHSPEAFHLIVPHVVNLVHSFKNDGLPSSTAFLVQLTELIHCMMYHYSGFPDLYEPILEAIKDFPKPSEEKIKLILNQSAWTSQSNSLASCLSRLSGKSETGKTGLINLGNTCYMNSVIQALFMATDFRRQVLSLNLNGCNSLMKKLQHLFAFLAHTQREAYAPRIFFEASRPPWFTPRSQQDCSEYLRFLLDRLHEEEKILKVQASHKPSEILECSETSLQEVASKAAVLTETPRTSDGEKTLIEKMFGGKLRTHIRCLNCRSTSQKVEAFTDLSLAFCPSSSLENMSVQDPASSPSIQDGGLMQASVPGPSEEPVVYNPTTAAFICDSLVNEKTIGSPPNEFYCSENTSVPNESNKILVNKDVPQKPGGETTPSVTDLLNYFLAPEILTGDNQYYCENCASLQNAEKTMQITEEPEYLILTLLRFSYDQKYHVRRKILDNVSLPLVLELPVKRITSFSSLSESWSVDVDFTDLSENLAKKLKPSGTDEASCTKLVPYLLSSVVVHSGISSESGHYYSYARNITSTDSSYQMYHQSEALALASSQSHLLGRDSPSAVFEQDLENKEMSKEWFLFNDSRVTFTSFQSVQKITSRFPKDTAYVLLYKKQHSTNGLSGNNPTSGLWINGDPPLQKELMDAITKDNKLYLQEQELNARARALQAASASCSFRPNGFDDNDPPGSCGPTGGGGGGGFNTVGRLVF
Procedure, shortened: as §1

USP39 = target: T3, USP39 (UniProt Q53GS9)
T3 sequence (whole entry): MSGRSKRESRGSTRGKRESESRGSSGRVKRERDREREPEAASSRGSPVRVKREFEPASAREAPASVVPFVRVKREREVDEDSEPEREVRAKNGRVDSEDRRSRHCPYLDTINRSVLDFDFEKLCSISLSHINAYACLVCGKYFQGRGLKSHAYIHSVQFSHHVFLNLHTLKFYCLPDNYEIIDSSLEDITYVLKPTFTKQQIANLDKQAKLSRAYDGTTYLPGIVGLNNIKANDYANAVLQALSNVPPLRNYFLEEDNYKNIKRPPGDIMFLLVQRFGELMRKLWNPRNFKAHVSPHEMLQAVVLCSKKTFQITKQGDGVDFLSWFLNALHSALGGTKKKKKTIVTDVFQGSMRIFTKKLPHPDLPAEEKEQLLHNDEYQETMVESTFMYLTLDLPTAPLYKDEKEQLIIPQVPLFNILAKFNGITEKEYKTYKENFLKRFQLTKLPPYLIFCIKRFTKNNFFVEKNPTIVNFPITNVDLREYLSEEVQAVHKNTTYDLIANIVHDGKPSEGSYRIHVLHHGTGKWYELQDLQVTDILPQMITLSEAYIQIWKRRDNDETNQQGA
Procedure, shortened: as §1

USP4 = target: T4, USP4 (UniProt Q13107)
T4 sequence (whole entry): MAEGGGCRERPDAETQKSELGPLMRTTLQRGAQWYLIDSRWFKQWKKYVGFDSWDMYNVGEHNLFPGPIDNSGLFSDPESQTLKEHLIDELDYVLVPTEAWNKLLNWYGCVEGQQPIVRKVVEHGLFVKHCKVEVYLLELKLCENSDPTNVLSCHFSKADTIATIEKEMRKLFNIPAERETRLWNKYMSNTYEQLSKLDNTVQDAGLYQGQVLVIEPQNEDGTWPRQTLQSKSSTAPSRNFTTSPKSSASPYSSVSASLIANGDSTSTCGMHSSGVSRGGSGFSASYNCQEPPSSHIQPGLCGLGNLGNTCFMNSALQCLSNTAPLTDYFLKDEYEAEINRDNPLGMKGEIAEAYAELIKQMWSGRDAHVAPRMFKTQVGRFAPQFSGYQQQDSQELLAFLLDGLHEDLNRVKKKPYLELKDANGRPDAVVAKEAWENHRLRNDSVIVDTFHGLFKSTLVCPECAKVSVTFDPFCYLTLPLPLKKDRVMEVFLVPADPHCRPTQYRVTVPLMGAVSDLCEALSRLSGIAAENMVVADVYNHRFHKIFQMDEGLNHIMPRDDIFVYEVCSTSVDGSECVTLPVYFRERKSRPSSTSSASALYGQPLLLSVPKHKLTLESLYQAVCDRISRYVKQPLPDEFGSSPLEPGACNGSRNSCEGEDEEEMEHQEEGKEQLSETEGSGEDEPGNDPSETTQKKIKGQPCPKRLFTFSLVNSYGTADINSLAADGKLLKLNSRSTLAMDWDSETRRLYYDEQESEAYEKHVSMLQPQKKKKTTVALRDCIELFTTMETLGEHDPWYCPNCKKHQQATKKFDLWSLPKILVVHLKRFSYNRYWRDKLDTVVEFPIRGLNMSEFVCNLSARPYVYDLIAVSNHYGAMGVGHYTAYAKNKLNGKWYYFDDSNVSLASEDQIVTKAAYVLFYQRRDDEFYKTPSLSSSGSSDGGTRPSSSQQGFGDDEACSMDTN
Procedure, shortened: as §1

Measured: log2 ratio of Biotin-Ahx-Ub-VS probe labelling

Cc1ncsc1CCNC(=O)CCl
inactive: USP34 0.121 | USP36 -0.151 | USP38 0.14 | USP39 -0.101 | USP4 0.244
